# Source: paper PMC11062922 (Nature Chemical Biology, 2023)
# Like-named read-outs stand apart in the source and are kept apart here.
# How the values were obtained:
# PAK4 = settings: read-out: apparent Kd, n = 1
# PHKG2 = settings: read-out: apparent Kd, n = 1
substance,measurement,setting,value
Lestaurtinib,potency estimated from few doses,"PAK4; compound concentrations:100 nM and 1000 nM (sheet 'Lestaurtinib' of Supplementary Table 1),run:Lestaurtinib_02766_R2,Plate:MR027",23.7 nM
same,potency estimated from few doses,"PAK4; compound concentrations:100 nM and 1000 nM (sheet 'Lestaurtinib' of Supplementary Table 1),run:Lestaurtinib_02768_R1,Plate:MR028",35.4 nM
same,potency estimated from few doses,"PAK4; compound concentrations:100 nM and 1000 nM (sheet 'Lestaurtinib' of Supplementary Table 1),run:Lestaurtinib_02768_R2,Plate:MR028",29.5 nM
same,potency estimated from few doses,"PAK4; compound concentrations:100 nM and 1000 nM (sheet 'Lestaurtinib' of Supplementary Table 1),run:Lestaurtinib_02768_R3,Plate:MR028",32.7 nM
same,potency estimated from few doses,"PAK4; compound concentrations:100 nM and 1000 nM (sheet 'Lestaurtinib' of Supplementary Table 1),run:Lestaurtinib_02795_R1,Plate:MR022",35.1 nM
same,potency estimated from few doses,"PAK4; compound concentrations:100 nM and 1000 nM (sheet 'Lestaurtinib' of Supplementary Table 1),run:Lestaurtinib_02795_R2,Plate:MR022",29.7 nM
same,potency estimated from few doses,"PAK4; compound concentrations:100 nM and 1000 nM (sheet 'Lestaurtinib' of Supplementary Table 1),run:Lestaurtinib_02795_R3,Plate:MR022",113 nM
same,potency estimated from few doses,"PAK4; compound concentrations:100 nM and 1000 nM (sheet 'Lestaurtinib' of Supplementary Table 1),run:Lestaurtinib_02802_R3,Plate:MR029",24.8 nM
same,potency estimated from few doses,"PAK4; compound concentrations:100 nM and 1000 nM (sheet 'Lestaurtinib' of Supplementary Table 1),run:Lestaurtinib_02896_R1,Plate:MR030",35.9 nM
same,potency estimated from few doses,"PAK4; compound concentrations:100 nM and 1000 nM (sheet 'Lestaurtinib' of Supplementary Table 1),run:Lestaurtinib_02896_R2,Plate:MR030",30.1 nM
same,potency estimated from few doses,"PAK4; compound concentrations:100 nM and 1000 nM (sheet 'Lestaurtinib' of Supplementary Table 1),run:Lestaurtinib_02896_R3,Plate:MR030",36.2 nM
same,potency estimated from few doses,"PAK4; compound concentrations:100 nM and 1000 nM (sheet 'Lestaurtinib' of Supplementary Table 1),run:Lestaurtinib_03172_R1,Plate:MR031",32.7 nM
same,potency estimated from few doses,"PAK4; compound concentrations:100 nM and 1000 nM (sheet 'Lestaurtinib' of Supplementary Table 1),run:Lestaurtinib_03172_R2,Plate:MR031",29.6 nM
same,potency estimated from few doses,"PAK4; compound concentrations:100 nM and 1000 nM (sheet 'Lestaurtinib' of Supplementary Table 1),run:Lestaurtinib_03172_R3,Plate:MR031",26.1 nM
same,potency estimated from few doses,"PAK4; compound concentrations:100 nM and 1000 nM (sheet 'Lestaurtinib' of Supplementary Table 1),run:Lestaurtinib_03252_R1,Plate:MR032",43.4 nM
same,potency estimated from few doses,"PAK4; compound concentrations:100 nM and 1000 nM (sheet 'Lestaurtinib' of Supplementary Table 1),run:Lestaurtinib_03252_R2,Plate:MR032",25.3 nM
same,potency estimated from few doses,"PAK4; compound concentrations:100 nM and 1000 nM (sheet 'Lestaurtinib' of Supplementary Table 1),run:Lestaurtinib_03260_R1,Plate:MR033",48.6 nM
same,potency estimated from few doses,"PAK4; compound concentrations:100 nM and 1000 nM (sheet 'Lestaurtinib' of Supplementary Table 1),run:Lestaurtinib_03260_R2,Plate:MR033",48 nM
same,potency estimated from few doses,"PHKG2; compound concentrations:100 nM and 1000 nM (sheet 'Lestaurtinib' of Supplementary Table 1),run:Lestaurtinib_02339_R1,Plate:MR001",838 nM
same,potency estimated from few doses,"PHKG2; compound concentrations:100 nM and 1000 nM (sheet 'Lestaurtinib' of Supplementary Table 1),run:Lestaurtinib_02339_R2,Plate:MR001",142 nM
same,potency estimated from few doses,"PHKG2; compound concentrations:100 nM and 1000 nM (sheet 'Lestaurtinib' of Supplementary Table 1),run:Lestaurtinib_02339_R3,Plate:MR001",275 nM
same,potency estimated from few doses,"PHKG2; compound concentrations:100 nM and 1000 nM (sheet 'Lestaurtinib' of Supplementary Table 1),run:Lestaurtinib_02364_R1,Plate:MR002",462 nM
same,potency estimated from few doses,"PHKG2; compound concentrations:100 nM and 1000 nM (sheet 'Lestaurtinib' of Supplementary Table 1),run:Lestaurtinib_02364_R2,Plate:MR002",360 nM
same,potency estimated from few doses,"PHKG2; compound concentrations:100 nM and 1000 nM (sheet 'Lestaurtinib' of Supplementary Table 1),run:Lestaurtinib_02364_R3,Plate:MR002",574 nM
same,potency estimated from few doses,"PHKG2; compound concentrations:100 nM and 1000 nM (sheet 'Lestaurtinib' of Supplementary Table 1),run:Lestaurtinib_02367_R1,Plate:MR003",323 nM
same,potency estimated from few doses,"PHKG2; compound concentrations:100 nM and 1000 nM (sheet 'Lestaurtinib' of Supplementary Table 1),run:Lestaurtinib_02367_R3,Plate:MR003",356 nM
same,potency estimated from few doses,"PHKG2; compound concentrations:100 nM and 1000 nM (sheet 'Lestaurtinib' of Supplementary Table 1),run:Lestaurtinib_02381_R1,Plate:MR004",137 nM
same,potency estimated from few doses,"PHKG2; compound concentrations:100 nM and 1000 nM (sheet 'Lestaurtinib' of Supplementary Table 1),run:Lestaurtinib_02381_R2,Plate:MR004",197 nM
same,potency estimated from few doses,"PHKG2; compound concentrations:100 nM and 1000 nM (sheet 'Lestaurtinib' of Supplementary Table 1),run:Lestaurtinib_02381_R3,Plate:MR004",144 nM
same,potency estimated from few doses,"PHKG2; compound concentrations:100 nM and 1000 nM (sheet 'Lestaurtinib' of Supplementary Table 1),run:Lestaurtinib_02422_R1,Plate:MR006",213 nM
same,potency estimated from few doses,"PHKG2; compound concentrations:100 nM and 1000 nM (sheet 'Lestaurtinib' of Supplementary Table 1),run:Lestaurtinib_02422_R2,Plate:MR006",55.3 nM
same,potency estimated from few doses,"PHKG2; compound concentrations:100 nM and 1000 nM (sheet 'Lestaurtinib' of Supplementary Table 1),run:Lestaurtinib_02437_R1,Plate:MR007",135 nM
same,potency estimated from few doses,"PHKG2; compound concentrations:100 nM and 1000 nM (sheet 'Lestaurtinib' of Supplementary Table 1),run:Lestaurtinib_02443_R1,Plate:MR009",170 nM
same,potency estimated from few doses,"PHKG2; compound concentrations:100 nM and 1000 nM (sheet 'Lestaurtinib' of Supplementary Table 1),run:Lestaurtinib_02443_R2,Plate:MR009",193 nM
same,potency estimated from few doses,"PHKG2; compound concentrations:100 nM and 1000 nM (sheet 'Lestaurtinib' of Supplementary Table 1),run:Lestaurtinib_02443_R3,Plate:MR009",99.2 nM
same,potency estimated from few doses,"PHKG2; compound concentrations:100 nM and 1000 nM (sheet 'Lestaurtinib' of Supplementary Table 1),run:Lestaurtinib_02473_R1,Plate:MR010",310 nM
same,potency estimated from few doses,"PHKG2; compound concentrations:100 nM and 1000 nM (sheet 'Lestaurtinib' of Supplementary Table 1),run:Lestaurtinib_02473_R2,Plate:MR010",228 nM
same,potency estimated from few doses,"PHKG2; compound concentrations:100 nM and 1000 nM (sheet 'Lestaurtinib' of Supplementary Table 1),run:Lestaurtinib_02473_R3,Plate:MR010",159 nM
same,potency estimated from few doses,"PHKG2; compound concentrations:100 nM and 1000 nM (sheet 'Lestaurtinib' of Supplementary Table 1),run:Lestaurtinib_02482_R1,Plate:MR011",197 nM
same,potency estimated from few doses,"PHKG2; compound concentrations:100 nM and 1000 nM (sheet 'Lestaurtinib' of Supplementary Table 1),run:Lestaurtinib_02482_R2,Plate:MR011",501 nM
same,potency estimated from few doses,"PHKG2; compound concentrations:100 nM and 1000 nM (sheet 'Lestaurtinib' of Supplementary Table 1),run:Lestaurtinib_02482_R3,Plate:MR011",248 nM
same,potency estimated from few doses,"PHKG2; compound concentrations:100 nM and 1000 nM (sheet 'Lestaurtinib' of Supplementary Table 1),run:Lestaurtinib_02496_R1,Plate:MR013",115 nM
